Assay results reported in PubChem BioAssay (NCATS).
Inconclusive results are not listed. Active and inactive are the calls of the source. Calls come from the whole dose curve; as a rule, active = well fitted curve in the direction sought with a large enough effect; inconclusive = small, poorly fitted or top-dose-only effect, or another doubt; inactive = no such curve, though single readings can be large; an effect the other way counts as inactive or inconclusive.

How the values were obtained:
[1] = biological target: Calcium and integrin-binding protein 1 (Homo sapiens) (UniProt Q99828); experiment: Primary qHTS for Identification of Calcium Integrin Binding Protein 1 (CIB1) Competitor (AID 1508620); details: CIB1-GST / FITC-alphaIIb peptide fluorescence polarization; series mostly up to 57.7 µM;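 note: GST tagged CIB1 binding a fluorescein labelled alphaIIb integrin peptide tracer; top concentration of the series differs between compounds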
How it was run: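 Fluorescence polarization competition: CIB1-GST (1 uM final) preincubated with compound 15 min at room temperature, then FITC-labeled alphaIIb peptide (100 nM final) added for another 15 min. Polarization read at Ex 480/Em 540.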

[2] = Primary qHTS for inhibitors of nuclear receptor binding SET domain protein 2 (NSD2) in an isogenic RCH-ACV NSD2 p.E1099K mutant (9B) (AID 1645876); details: RCH-ACV NSD2 E1099K (9B) viability, CellTiter-Glo, 72 h; series mostly up to 44.9 µM; note: nearly all actives have a fitted effect of over 70% in size
[3] = Primary qHTS for inhibitors of nuclear receptor binding SET domain protein 2 (NSD2) in an RCH-ACV wild type WT cells (2C) (AID 1645877); details: RCH-ACV (leukaemia line) NSD2 WT (2C) viability, CellTiter-Glo, 72 h; series mostly up to 44.9 µM; note: nearly all actives have a fitted effect of over 70% in size

Measured: Potency

Sequence of Calcium and integrin-binding protein 1 (Homo sapiens) (Q99828 whole entry, looked up): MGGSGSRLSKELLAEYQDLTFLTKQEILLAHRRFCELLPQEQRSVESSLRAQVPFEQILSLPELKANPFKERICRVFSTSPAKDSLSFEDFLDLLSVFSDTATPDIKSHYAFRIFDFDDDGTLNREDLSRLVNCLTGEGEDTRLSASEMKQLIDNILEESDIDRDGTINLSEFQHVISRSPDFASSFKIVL

COc1cc2c(cc1OC)N1C(=O)C[C@@]34C=CC[N@+]5([O-])CC[C@H]2[C@H](CC3)[C@@]145
inactive: [1] | [2] | [3]

C=C1[C@H]2CCC3[C@]4(C)CCC[C@@](C)(C(=O)O)C4CC[C@]3(C2)[C@H]1OC(C)=O (some centres undefined)
inactive: [1] | [2] | [3]

CC(C)(O)C1CC=C(C(=O)OC[C@H]2O[C@@H](Oc3cc(C(=O)O)cc(O)c3O)[C@H](O)[C@@H](O)[C@@H]2O)CC1 (some centres undefined)
inactive: [1] | [2] | [3]

CC1(C)CC[C@]2(C(=O)O)CC[C@]3(C)C(=CCC4[C@@]5(C)CC[C@H](O)C(C)(C)C5CC[C@]43C)C2C1 (some centres undefined)
inactive: [1] | [2] | [3]

C=C1C(OC(C)=O)CCC2(C)CCC(C(C)(C)O)CC12 (centres undefined)
inactive: [1] | [2] | [3]

CC1(CO)CCCC2(C)C1C(OC(=O)c1ccccc1)CC1C(=O)OCC12O (centres undefined)
inactive: [1] | [2] | [3]

COc1cc([C@@H](O[C@@H]2O[C@H](CO)[C@@H](O)[C@H](O)[C@H]2O)[C@@H]2CO[C@H](c3ccc(O)c(OC)c3)[C@H]2CO)ccc1O
inactive: [1] | [2] | [3]

C[C@]1(OC(=O)/C=C/c2ccccc2)C[C@@H](O)[C@]2(O)C=CO[C@@H](O[C@@H]3O[C@H](CO)[C@@H](O)[C@H](O)[C@H]3O)[C@@H]21
inactive: [1] | [2] | [3]
